Data: PubChem BioAssay (NCATS)
Results filed as inconclusive are left out. Unmarked numbers belong to inactive results. Active and inactive are the calls of the source. Calls follow the shape of the dose curve; as a rule, active = well fitted inhibition curve with a large enough effect; inconclusive = small, poorly fitted or top-dose-only effect; inactive = flat fitted curve, though single readings scatter.

Test system: CRL-7250
Assay: Cytotoxic Profiling of Annotated Libraries Using Quantitative High-Throughput Screening (AID 1296008); also: nearly all actives have a fitted effect of over 60% in size
Details: Five cell lines viability, CellTiter-Glo ATP luminescence, 48-72 h; max response: stronger effect = lower value
Summary of the method: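 Cells exposed to compounds for 48 or 72 hr at 37 degrees Celsius. Viability read as ATP-coupled luminescence with CellTiter-Glo after 10 min at room temperature.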
% is scaled to controls: 0 for no effect and ±100 for the full control effect; potency is read from the fitted curve at half-maximal effect.

SMILES	outcome	max response	Potency
COc1c2c(c(C)c3c1C(=O)OC3)OC1(C)CC(O)C(C(C)(C)O)C(C)(CCC(=O)O)C1C2 (stereo not drawn)	inactive		
CCOC(=O)c1cc(C#N)c(N2CCC(C(=O)NS(=O)(=O)Cc3ccccc3)CC2)nc1C	inactive		
O=C(Nc1c(-c2cccs2)nc2ccccn12)c1ccc(Cl)cc1	inactive		
COC(=O)C[C@H]1C(C)(C)[C@H](OC(C)=O)C2CC3=C4CC(=O)O[C@@H](c5ccoc5)[C@]4(C)CCC3[C@@]1(C)C2=O (stereo partly drawn)		3.53%	
Cc1nc(C)c(-c2ccc(C3CCC(CC(=O)O)CC3)cc2)nc1C(N)=O (stereo not drawn)		0.3%	
CCOc1ccc(NC(=S)N2CCC(C(O)(c3ccccc3)c3ccccc3)CC2)cc1		-3%	
NC(=O)[C@H](O[C@@H]1O[C@H](CO)[C@@H](O)[C@H](O)[C@H]1O)c1ccccc1	inactive		
COC(=O)N[C@H](C(=O)N1[C@@H]2CC[C@@H](C2)[C@H]1c1nc2ccc(-c3ccc4c(c3)C(F)(F)c3cc(-c5cnc([C@@H]6CCC7(CC7)N6C(=O)[C@@H](NC(=O)OC)C(C)C)[nH]5)ccc3-4)cc2[nH]1)C(C)C		-2.17%	
OC/C=C/C=C/[C@H]1Cc2cc(O)cc(O)c2O1	inactive		
C[C@@H]1CN(Cc2ccccc2)C[C@H]1c1nc2c(cnn2C2CCOCC2)c(=O)[nH]1		-0.22%	
Cn1cc(-c2ccc3nnc(Sc4ccc5nn(C)cc5c4)n3n2)cn1		-2.56%	
O=C(Nc1ccc(S(=O)(=O)Nc2ccccc2Cl)c(Cl)c1)c1ccccn1		0.561%	
COc1ncc2cc(C(=O)Nc3cc(C(=O)NCc4cccc(Cl)c4)ccc3Cl)c(=O)[nH]c2n1	inactive		
CC(C)(C)c1cc(Br)cc([C@H](CC(=O)O)NC(=O)CNC(=O)c2cc(O)cc(NC3=NCC(O)CN3)c2)c1 (stereo partly drawn)		-6.62%	
CC(C)(C)NCCCNC(=O)c1cccc(Br)c1	inactive		
CC(C)CC(=O)O[C@@H]1OC=C(CO[C@@H]2O[C@H](CO)[C@@H](O)[C@H](O)[C@H]2O)[C@H]2[C@@H]3O[C@H]3[C@@](O)(CO)[C@@H]12		-0.109%	
Cc1c(C(=O)N2CCOc3ccc(-c4ccc(N)nc4)cc3C2)ccc(S(C)(=O)=O)c1F			4610 nM (active)
COC1CC(O[C@H]2CC[C@@]3(C)C(CCC4C3[C@H](OC(C)=O)[C@@H](OC(=O)/C=C/c3ccccc3)[C@]3(C)C(C(C)=O)CC[C@]43O)C2)OC(C)C1OC1CC(OC)C(OC2CC(OC)C(OC3OC(C)C(OC4OC(CO)C(O)C(O)C4O)C(OC)C3O)C(C)O2)C(C)O1 (stereo partly drawn)		-13.2%	
CC(=O)O[C@@H]1c2c3c(cc(O)c2C(=O)O[C@@H]1C)O[C@@]1(C)[C@@H](O)C[C@H]2C(C)(C)C(=O)C=C[C@]2(C)[C@@H]1C3		-27.6%	
CC1=C(C(=O)O)/C(=C\CO[C@@H]2O[C@H](CO)[C@@H](O)[C@H](O)[C@H]2O)C(OC(=O)/C=C/c2ccc(O)cc2)C1 (stereo partly drawn)		-18%	
CC[C@]1(O)CC2CN(CCc3c([nH]c4ccccc34)[C@@](C(=O)OC)(c3cc4c(cc3OC)N(C=O)[C@H]3[C@@](O)(C(=O)OC)[C@H](OC(C)=O)[C@]5(CC)C=CCN6CC[C@]43[C@@H]65)C2)C1 (stereo partly drawn)			64 nM (active)
COCCOc1cnc2ccn([C@H](C)c3nnc4c(F)cc(-c5cnn(C)c5)cn34)c(=O)c2c1	inactive		
COc1c2c(c(C)c3c1C(=O)OC3)OC1(C)CC(O)C34OC(OC)(CC(OC(C)=O)C3(C)C1C2)OC4(C)C (stereo not drawn)	inactive		
CC1(C)CCCC2(C)C=C(C(=O)O)C(O)CC12 (stereo not drawn)	inactive		
C[C@@H]1O[C@@H](O[C@H]2[C@@H](OC(=O)[C@]34CCC(C)(C)CC3C3=CCC5[C@@]6(C)C[C@H](O)[C@H](O[C@@H]7O[C@H](C(=O)O)[C@@H](O)[C@H](O)[C@H]7O)[C@@](C)(C(=O)O)C6CC[C@@]5(C)[C@]3(C)CC4)OC[C@H](O)[C@@H]2O)[C@H](O)[C@H](O)[C@H]1O[C@@H]1OC[C@@H](O)[C@H](O)[C@H]1O (stereo partly drawn)		-0.804%	
COc1ccc(Oc2cc(C)c(-c3csc(NC(=O)c4ccncc4)n3)c(C)c2)cc1			651 nM (active)
C=C1CC23CC1CCC2C12OC(=O)C(C)(CCC1O)C2C3C(=O)O (stereo not drawn)	inactive		
C[C@H]1CC[C@@H]2N(C1)C[C@@H]1[C@H]([C@@H](O)[C@H](O)[C@]3(O)[C@H]1C[C@@]14OC5(O)[C@@H](C[C@@H](O)[C@@H]31)[C@]4(C)CC[C@@H]5O)[C@]2(C)O	inactive		
